Drawing on article PMC7862700, “An all-to-all approach to the identification of sequence-specific readers for epigenetic DNA modifications on cytosine”, this text covers binding signal for one sequence.

Holding throughout (test): DAPPL (digital affinity profiling via proximity ligation, sequencing); 10 mM Tris-HCl pH 7.5, 50 mM NaCl, 1 mM DTT, 4% glycerol, room temperature, 30 min; GST-TFs on glutathione beads, 16-mer random dsDNA library, 0.1% formaldehyde crosslink after washing; high values mean tight binding
One test addresses T1, FEV (Homo sapiens, UniProt Q99581 1-238).
T1 sequence: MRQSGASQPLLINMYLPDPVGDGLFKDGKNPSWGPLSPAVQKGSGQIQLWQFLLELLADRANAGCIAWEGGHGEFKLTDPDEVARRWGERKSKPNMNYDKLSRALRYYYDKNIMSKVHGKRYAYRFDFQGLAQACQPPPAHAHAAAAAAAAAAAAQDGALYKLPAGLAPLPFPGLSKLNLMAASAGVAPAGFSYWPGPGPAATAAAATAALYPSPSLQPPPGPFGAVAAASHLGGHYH
Particulars: protein: recombinant; tags: N-terminal GST; dsDNA, one strand shown. The method, boiled down:
(§1)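 Binding signal is each hexamer's read frequency for a factor divided by its frequency in the tag-only sample. The factors were GST-fused human transcription factors from yeast, captured on glutathione beads, DNA-barcoded and pooled with that sample. Pools were incubated with 200 nmole of a random double-stranded 16-mer DNA library in Tris/NaCl/DTT/glycerol buffer at room temperature for 30 min, then washed, crosslinked with 0.1% formaldehyde, proximity-ligated with BsaI/T4 ligase (1 h, 37 °C), PCR-amplified and sequenced on an Illumina NextSeq500.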

In another test the target is ETV5 (Homo sapiens, UniProt P41161 1-510). Particulars: protein: recombinant; tags: N-terminal GST; dsDNA, one strand shown. The method, boiled down:
as §1

Another test deals with HSF1 (Homo sapiens, UniProt Q00613 1-529). As to conditions: protein: recombinant; tags: N-terminal GST; chain copies: 3; dsDNA, one strand shown. The method, boiled down:
as §1

For a further test, the target named is T2, SPIC (Homo sapiens, UniProt Q8N5J4 1-248).
T2 sequence: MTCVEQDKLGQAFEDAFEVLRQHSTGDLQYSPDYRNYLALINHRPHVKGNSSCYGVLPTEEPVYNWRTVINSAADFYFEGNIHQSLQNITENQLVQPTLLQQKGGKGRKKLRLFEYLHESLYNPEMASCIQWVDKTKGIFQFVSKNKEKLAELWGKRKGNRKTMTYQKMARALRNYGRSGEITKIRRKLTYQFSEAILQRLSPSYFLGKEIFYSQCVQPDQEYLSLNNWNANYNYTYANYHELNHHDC
Particulars: protein: recombinant; tags: N-terminal GST; dsDNA, one strand shown. The method, boiled down: as §1

The next test has as its target ELF4 (Homo sapiens, UniProt Q99607 1-663). Particulars: protein: recombinant; tags: N-terminal GST; dsDNA, one strand shown. In short, it runs like this:
as §1

A further test concerns the target T3, ELK4 (Homo sapiens, UniProt P28324-2 1-405).
T3 sequence: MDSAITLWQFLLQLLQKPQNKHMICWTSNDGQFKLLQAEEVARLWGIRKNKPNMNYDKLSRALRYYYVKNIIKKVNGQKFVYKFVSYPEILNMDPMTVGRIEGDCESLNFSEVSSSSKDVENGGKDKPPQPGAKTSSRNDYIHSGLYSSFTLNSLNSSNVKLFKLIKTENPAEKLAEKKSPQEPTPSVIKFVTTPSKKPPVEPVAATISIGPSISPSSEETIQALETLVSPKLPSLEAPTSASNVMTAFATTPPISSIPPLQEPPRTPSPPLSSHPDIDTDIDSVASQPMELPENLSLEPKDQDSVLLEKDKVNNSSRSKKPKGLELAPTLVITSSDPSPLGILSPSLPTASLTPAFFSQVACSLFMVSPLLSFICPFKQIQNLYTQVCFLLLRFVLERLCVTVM
Particulars: protein: recombinant; tags: N-terminal GST; dsDNA, one strand shown. The method, boiled down:
as §1

The target of another test is T4, ETV2 (Homo sapiens, UniProt O00321 1-342).
T4 sequence: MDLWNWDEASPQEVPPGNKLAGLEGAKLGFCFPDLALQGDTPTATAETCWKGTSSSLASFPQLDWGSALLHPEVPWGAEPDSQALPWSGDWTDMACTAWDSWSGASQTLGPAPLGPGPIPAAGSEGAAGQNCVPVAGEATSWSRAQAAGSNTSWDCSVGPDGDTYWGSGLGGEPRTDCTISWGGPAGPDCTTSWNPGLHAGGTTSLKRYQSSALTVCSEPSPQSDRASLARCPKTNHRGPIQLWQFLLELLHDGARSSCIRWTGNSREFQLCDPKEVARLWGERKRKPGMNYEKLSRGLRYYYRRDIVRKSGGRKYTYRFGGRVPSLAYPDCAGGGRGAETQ
As to conditions: protein: recombinant; tags: N-terminal GST; dsDNA, one strand shown. In short, it runs like this: as §1

The target in another test is T5, ELF3 (Homo sapiens, UniProt P78545 1-371).
T5 sequence: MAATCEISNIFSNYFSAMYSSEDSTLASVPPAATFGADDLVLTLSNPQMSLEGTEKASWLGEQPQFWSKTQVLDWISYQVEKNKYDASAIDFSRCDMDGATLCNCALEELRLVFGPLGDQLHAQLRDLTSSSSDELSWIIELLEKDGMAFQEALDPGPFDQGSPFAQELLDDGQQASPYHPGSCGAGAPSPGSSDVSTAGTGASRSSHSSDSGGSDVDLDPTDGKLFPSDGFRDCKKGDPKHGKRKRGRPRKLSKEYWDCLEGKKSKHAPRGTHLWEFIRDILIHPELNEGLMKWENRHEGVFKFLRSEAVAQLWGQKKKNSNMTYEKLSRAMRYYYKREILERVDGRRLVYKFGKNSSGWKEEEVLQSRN
Particulars: protein: recombinant; tags: N-terminal GST; dsDNA, one strand shown. The method, boiled down: as §1

The next test has as its target CRX (Homo sapiens, UniProt O43186 1-299). Particulars: protein: recombinant; tags: N-terminal GST; dsDNA, one strand shown. The method, boiled down: as §1
Another test concerns the target ETV1 (Homo sapiens, UniProt P50549 1-477). Particulars: protein: recombinant; tags: N-terminal GST; dsDNA, one strand shown. The method, boiled down:
as §1

A further test concerns the target T6, ERF (Homo sapiens, UniProt P50548 1-548).
T6 sequence: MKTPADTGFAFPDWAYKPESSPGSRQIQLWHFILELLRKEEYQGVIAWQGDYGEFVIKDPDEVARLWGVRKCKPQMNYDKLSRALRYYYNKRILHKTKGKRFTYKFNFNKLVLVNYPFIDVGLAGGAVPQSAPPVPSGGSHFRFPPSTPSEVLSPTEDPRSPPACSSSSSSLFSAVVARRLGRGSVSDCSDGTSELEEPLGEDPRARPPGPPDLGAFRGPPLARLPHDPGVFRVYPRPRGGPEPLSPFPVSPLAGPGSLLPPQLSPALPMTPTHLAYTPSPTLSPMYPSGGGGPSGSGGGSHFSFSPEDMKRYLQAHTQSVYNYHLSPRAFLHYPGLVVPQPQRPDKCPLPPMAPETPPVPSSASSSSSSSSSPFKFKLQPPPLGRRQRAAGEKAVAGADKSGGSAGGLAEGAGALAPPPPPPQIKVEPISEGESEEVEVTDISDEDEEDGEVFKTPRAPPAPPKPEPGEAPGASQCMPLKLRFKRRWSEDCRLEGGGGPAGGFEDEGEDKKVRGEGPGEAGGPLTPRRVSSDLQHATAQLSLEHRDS
Particulars: protein: recombinant; tags: N-terminal GST; dsDNA, one strand shown. In short, it runs like this: as §1

Another test has as its target T7, ETV3L (Homo sapiens, UniProt Q6ZN32 1-361).
T7 sequence: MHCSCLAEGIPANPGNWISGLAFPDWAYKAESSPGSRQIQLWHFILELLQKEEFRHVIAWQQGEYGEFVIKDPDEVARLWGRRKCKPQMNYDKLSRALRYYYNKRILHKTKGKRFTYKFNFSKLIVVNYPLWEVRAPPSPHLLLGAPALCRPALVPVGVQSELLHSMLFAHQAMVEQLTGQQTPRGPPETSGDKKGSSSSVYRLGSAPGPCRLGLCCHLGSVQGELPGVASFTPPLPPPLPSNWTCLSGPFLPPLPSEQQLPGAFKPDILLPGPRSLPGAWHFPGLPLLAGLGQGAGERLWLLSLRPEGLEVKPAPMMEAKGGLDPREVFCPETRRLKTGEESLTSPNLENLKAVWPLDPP
As to conditions: protein: recombinant; tags: N-terminal GST; dsDNA, one strand shown. The method, boiled down: as §1

Another test deals with T8, ETS2 (Homo sapiens, UniProt P15036 1-469).
T8 sequence: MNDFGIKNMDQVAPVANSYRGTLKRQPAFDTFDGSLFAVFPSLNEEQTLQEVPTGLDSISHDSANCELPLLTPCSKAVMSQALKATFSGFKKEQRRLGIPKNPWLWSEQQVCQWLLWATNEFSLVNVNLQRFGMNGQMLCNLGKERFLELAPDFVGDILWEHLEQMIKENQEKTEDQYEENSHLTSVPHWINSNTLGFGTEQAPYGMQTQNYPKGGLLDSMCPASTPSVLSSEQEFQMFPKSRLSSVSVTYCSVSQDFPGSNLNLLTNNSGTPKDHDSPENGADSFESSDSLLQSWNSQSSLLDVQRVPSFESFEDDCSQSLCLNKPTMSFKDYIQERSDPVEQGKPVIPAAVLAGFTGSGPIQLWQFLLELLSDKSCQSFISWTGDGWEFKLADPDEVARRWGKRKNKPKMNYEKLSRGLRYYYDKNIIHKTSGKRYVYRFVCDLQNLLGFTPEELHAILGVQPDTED
As to conditions: protein: recombinant; tags: N-terminal GST; dsDNA, one strand shown. In short, it runs like this:
as §1

For the next test, the target named is T9, SPDEF (Homo sapiens, UniProt O95238 1-335).
T9 sequence: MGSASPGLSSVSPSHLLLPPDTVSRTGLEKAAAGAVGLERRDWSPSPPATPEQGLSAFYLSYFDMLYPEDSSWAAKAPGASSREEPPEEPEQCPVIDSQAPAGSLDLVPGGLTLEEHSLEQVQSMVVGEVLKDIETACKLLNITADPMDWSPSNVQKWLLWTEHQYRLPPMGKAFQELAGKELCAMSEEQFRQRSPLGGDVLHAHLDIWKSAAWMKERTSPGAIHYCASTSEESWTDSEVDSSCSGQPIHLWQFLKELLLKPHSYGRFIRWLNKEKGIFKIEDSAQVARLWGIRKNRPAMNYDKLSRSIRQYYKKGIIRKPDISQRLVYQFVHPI
Particulars: protein: recombinant; tags: N-terminal GST; dsDNA, one strand shown. In short, it runs like this: as §1

The next test has as its target T10, ETV7 (Homo sapiens, UniProt Q9Y603 1-341).
T10 sequence: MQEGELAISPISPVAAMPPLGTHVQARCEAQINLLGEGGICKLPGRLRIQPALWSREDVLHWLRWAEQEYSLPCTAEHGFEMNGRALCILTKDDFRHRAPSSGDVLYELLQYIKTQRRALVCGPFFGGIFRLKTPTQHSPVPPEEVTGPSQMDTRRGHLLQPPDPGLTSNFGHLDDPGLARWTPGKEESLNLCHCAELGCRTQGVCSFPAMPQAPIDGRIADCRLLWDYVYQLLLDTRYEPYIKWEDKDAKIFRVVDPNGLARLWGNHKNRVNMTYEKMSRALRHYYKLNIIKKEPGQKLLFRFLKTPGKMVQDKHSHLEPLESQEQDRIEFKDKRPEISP
Particulars: protein: recombinant; tags: N-terminal GST; dsDNA, one strand shown. In short, it runs like this: as §1

The target of another test is T11, ELF5 (Homo sapiens, UniProt Q9UKW6-2 1-255).
T11 sequence: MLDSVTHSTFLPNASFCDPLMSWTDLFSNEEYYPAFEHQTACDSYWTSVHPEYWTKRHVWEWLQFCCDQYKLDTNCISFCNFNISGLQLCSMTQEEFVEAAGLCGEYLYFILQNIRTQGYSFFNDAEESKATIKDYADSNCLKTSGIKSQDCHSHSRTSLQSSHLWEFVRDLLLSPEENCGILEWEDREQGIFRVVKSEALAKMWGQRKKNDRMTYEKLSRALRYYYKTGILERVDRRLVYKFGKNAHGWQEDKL
Particulars: protein: recombinant; tags: N-terminal GST; dsDNA, one strand shown. In short, it runs like this:
as §1

Another test deals with T12, ETV3 (Homo sapiens, UniProt P41162-2 1-143).
T12 sequence: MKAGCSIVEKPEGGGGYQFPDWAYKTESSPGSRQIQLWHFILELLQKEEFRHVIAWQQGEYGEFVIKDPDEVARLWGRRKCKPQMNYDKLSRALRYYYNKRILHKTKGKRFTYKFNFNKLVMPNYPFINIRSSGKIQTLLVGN
As to conditions: protein: recombinant; tags: N-terminal GST; dsDNA, one strand shown. The method, boiled down: as §1

A further test deals with ETV6 (Homo sapiens, UniProt P41212 1-452). As to conditions: protein: recombinant; tags: N-terminal GST; dsDNA, one strand shown. The method, boiled down:
as §1

Sequence of ETV6 (P41212 whole entry): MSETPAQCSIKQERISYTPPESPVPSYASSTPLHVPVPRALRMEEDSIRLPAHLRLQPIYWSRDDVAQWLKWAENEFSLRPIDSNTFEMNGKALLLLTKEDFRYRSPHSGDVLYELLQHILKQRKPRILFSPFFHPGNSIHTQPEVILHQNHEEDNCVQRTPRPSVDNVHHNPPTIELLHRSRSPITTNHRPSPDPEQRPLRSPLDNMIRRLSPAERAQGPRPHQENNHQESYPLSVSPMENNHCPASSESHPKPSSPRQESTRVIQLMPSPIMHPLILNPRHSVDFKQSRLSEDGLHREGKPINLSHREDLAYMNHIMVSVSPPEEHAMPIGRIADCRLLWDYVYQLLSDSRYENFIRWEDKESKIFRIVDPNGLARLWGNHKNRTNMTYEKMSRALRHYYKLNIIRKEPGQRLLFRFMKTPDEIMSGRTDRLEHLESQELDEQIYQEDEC
Sequence of ELF4 (Q99607 whole entry): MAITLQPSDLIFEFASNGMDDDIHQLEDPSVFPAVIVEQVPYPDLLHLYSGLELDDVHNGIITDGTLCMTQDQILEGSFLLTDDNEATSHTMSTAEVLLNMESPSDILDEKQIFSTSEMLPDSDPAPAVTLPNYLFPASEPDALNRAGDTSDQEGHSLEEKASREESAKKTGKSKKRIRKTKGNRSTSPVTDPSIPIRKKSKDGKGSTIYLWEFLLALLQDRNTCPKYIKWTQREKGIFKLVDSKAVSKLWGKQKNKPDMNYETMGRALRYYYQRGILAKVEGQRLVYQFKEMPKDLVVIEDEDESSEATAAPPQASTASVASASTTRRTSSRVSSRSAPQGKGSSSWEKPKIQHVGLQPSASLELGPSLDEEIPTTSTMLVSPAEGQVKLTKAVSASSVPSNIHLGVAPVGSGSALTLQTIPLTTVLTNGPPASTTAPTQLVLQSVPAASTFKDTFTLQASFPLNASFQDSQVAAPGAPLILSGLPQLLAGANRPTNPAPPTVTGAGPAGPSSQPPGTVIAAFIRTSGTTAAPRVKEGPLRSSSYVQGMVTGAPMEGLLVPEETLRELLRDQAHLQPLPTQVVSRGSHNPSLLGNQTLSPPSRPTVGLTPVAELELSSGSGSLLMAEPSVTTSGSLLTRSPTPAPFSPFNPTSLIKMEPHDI
Sequence of HSF1 (Q00613 whole entry): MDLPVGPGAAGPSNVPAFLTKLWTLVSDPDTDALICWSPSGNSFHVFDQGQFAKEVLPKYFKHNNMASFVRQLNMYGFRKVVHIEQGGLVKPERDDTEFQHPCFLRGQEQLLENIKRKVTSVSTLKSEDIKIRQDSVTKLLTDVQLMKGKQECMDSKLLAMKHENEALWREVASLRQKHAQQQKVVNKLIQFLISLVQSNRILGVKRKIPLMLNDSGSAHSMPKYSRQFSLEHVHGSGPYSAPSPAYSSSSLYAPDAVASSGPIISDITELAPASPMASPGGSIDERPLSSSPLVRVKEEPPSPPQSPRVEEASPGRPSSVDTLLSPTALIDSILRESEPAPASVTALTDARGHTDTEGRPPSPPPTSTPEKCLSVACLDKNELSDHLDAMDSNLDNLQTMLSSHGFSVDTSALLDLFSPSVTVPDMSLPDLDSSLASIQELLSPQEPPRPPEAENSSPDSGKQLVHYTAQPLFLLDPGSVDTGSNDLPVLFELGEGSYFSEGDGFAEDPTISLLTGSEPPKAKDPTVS
Sequence of ETV1 (P50549 whole entry): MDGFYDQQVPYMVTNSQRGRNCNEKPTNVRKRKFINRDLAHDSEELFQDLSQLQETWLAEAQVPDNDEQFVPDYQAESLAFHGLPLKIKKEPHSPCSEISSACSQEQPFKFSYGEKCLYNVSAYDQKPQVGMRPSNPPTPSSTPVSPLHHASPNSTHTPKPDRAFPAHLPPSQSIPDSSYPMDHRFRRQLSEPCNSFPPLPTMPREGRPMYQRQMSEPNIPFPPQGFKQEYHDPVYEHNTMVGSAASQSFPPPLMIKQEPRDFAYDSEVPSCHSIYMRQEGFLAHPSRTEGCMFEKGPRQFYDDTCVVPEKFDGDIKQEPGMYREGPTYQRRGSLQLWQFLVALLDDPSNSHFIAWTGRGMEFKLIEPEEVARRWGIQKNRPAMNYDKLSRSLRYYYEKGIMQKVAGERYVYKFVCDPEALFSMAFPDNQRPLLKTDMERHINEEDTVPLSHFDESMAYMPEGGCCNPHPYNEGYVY
Sequence of ETV5 (P41161 whole entry): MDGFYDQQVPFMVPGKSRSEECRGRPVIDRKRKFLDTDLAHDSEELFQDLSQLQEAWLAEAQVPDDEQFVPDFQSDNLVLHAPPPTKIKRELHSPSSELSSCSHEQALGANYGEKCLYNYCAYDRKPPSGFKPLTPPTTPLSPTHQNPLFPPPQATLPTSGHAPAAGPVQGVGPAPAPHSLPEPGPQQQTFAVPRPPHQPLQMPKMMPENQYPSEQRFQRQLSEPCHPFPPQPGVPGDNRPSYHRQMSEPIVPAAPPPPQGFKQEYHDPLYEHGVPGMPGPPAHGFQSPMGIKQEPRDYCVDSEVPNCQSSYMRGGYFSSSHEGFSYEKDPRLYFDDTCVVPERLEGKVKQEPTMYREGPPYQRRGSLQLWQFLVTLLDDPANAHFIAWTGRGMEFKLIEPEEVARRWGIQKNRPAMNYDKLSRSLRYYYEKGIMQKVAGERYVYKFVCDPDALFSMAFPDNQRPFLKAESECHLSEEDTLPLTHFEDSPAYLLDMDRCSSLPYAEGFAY
Sequence of CRX (O43186 whole entry): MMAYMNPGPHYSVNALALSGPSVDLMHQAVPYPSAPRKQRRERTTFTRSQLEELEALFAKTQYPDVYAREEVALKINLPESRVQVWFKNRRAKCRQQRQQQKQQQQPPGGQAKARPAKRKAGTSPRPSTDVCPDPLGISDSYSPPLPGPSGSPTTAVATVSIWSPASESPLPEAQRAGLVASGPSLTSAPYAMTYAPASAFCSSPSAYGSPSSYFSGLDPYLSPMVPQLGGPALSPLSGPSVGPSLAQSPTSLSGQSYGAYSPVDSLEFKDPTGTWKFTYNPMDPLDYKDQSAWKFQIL

Take TTCTGC: the binding signal was 1.39 fold enrichment (6-mer frequency, TF over GST control) in the test with FEV; 1.46 fold enrichment (6-mer frequency, TF over GST control) with ETV5; 1.57 fold enrichment (6-mer frequency, TF over GST control) in the test with HSF1; 1.37 fold enrichment (6-mer frequency, TF over GST control) with SPIC; 1.52 fold enrichment (6-mer frequency, TF over GST control) with ELF4; 1.65 fold enrichment (6-mer frequency, TF over GST control) in the test with ELK4. The binding signal is 1.26 fold enrichment (6-mer frequency, TF over GST control) in the test with ETV2; 1.54 fold enrichment (6-mer frequency, TF over GST control) with ELF3; 1.36 fold enrichment (6-mer frequency, TF over GST control) with CRX; 1.45 fold enrichment (6-mer frequency, TF over GST control) with ETV1; 1.55 fold enrichment (6-mer frequency, TF over GST control) in the test with ERF; 1.4 fold enrichment (6-mer frequency, TF over GST control) with ETV3L. In addition, the binding signal is 1.33 fold enrichment (6-mer frequency, TF over GST control) with ETS2; 1.38 fold enrichment (6-mer frequency, TF over GST control) with SPDEF; 1.43 fold enrichment (6-mer frequency, TF over GST control) with ETV7; 1.38 fold enrichment (6-mer frequency, TF over GST control) with ELF5; 1.33 fold enrichment (6-mer frequency, TF over GST control) in the test with ETV3; 1.47 fold enrichment (6-mer frequency, TF over GST control) in the test with ETV6.
